Assay [1] in a line: ATG_M_61_CIS: Attagene CIS-FACTORIAL HepG2 Assay for M61 Transcription Factor (Internal Marker) (AID 2282937). Conditions: HepG2 Attagene CIS-FACTORIAL M61 internal marker reporter; actives raise or lower the signal. Summed up: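 Human liver HepG2, transient MRTU transfection (cis promoter elements), 24 h compound. Total RNA → oligo(dT) RT → PCR → FAM label → HpaI → CE. Internal background marker; bidirectional fitting, DMSO = baseline.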

The nature of assay [2]: ATG_EGR_CIS: Attagene CIS-FACTORIAL HepG2 Assay for human Early Growth Response 1 (EGR1) (AID 2282938). Conditions: HepG2 Attagene CIS-FACTORIAL EGR reporter mRNA; actives raise or lower the signal. Summed up: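 Transient transfection of human HepG2 with multiple cis-regulated reporter units, chemical exposure 24 h, total RNA isolated. Reverse transcription, PCR, fluorescent labelling and capillary electrophoresis quantify reporter transcripts; activity fitted bidirectionally against DMSO.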

The nature of assay [3]: ATG_M_19_CIS: Attagene CIS-FACTORIAL HepG2 Assay for M19 Transcription Factor (Internal Marker) (AID 2282939). Conditions: HepG2 Attagene CIS-FACTORIAL M19 internal marker reporter; actives raise or lower the signal. The method, boiled down: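 Chemical-treated HepG2 (24 h) with MRTU constructs; reporter transcripts detected by fluorescent RT-PCR fragment analysis on capillary electrophoresis. Internal background marker, DMSO as baseline.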

A short description of assay [4]: ATG_Ets_CIS: Attagene CIS-FACTORIAL HepG2 Assay for human Erythroblast Transformation Specific (ETS) (AID 2282941). The settings on record: HepG2 ETS cis-reporter transcription, actives raise or lower the signal. Summed up:
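Bidirectional fit versus DMSO of reporter mRNA signal, detected by RT-PCR and capillary electrophoresis in HepG2 cells transiently transfected with cis-element reporters and dosed 24 h.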

For assay [5], the target named is Hepatocyte nuclear factor 3-beta (Homo sapiens) (UniProt Q9Y261). In words: ATG_FoxA2_CIS: Attagene CIS-FACTORIAL HepG2 Assay for human Forkhead box A2 (FOXA2) (AID 2282942). The settings on record: HepG2 cis-reporter transcription factor activity, 24 h; actives raise or lower the signal. Summed up: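 Transient MRTU transfection of HepG2 liver cells; 24 h treatment; total RNA → oligo(dT) RT → PCR → FAM primer extension → HpaI cut → CE. Bidirectional fit vs DMSO.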

Assay [6] is described as follows: ATG_GATA_CIS: Attagene CIS-FACTORIAL HepG2 Assay for human GATA Binding Protein (AID 2282944). Conditions: HepG2 GATA cis-element reporter, Attagene multiplex mRNA; actives raise or lower the signal. The method, boiled down: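 Transfected cis-reporter HepG2 cells were treated with chemicals for 24 hours. Total RNA was then converted to cDNA, amplified with reporter-specific primers and analysed by fluorescent capillary electrophoresis, using DMSO-treated wells as baseline.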

A short description of assay [7]: ATG_FoxO_CIS: Attagene CIS-FACTORIAL HepG2 Assay for human Forkhead box O (FoxO) (AID 2282943). Conditions: HepG2 Attagene cis-reporter, FoxO element, mRNA; actives raise or lower the signal. The method, boiled down: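 Values reflect reporter mRNA induction or loss in HepG2 cells 24 h post-dosing, fitted bidirectionally with DMSO as negative control and baseline. Detection used RT-PCR and fluorescence capillary electrophoresis.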

The target of assay [8] is Bile acid receptor (Homo sapiens) (UniProt Q96RI1). In words: ATG_IR1_CIS: Attagene CIS-FACTORIAL HepG2 Assay for human Nuclear Receptor Subfamily 1 Group H Member 4 (NR1H4), IR1 submotif (AID 2282946). Conditions: IR1 reporter transcription, actives raise or lower the signal. Summed up:
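Readout: reporter transcript levels by RT-PCR with fluorescent capillary electrophoresis, from HepG2 cells transiently transfected with multiplexed cis-regulated reporters and dosed 24 h. Gain- or loss-of-signal fitted versus DMSO negative control.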

Assay [9] can be described thus: ATG_GLI_CIS: Attagene CIS-FACTORIAL HepG2 Assay for human Zinc Finger Protein GLI1 (AID 2282945). Conditions: HepG2, Attagene cis-factorial reporter mRNA, GLI element; actives raise or lower the signal. Summed up:
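HepG2 cells transiently transfected with cis-promoter multiplexed reporter units report endogenous transcription factor activity. After 24 h chemical exposure, reporter mRNA was quantified by RT-PCR, 6-FAM labelling, HpaI digestion and capillary electrophoresis, with bidirectional fitting against DMSO.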

Calls of active or inactive are those of the source. Rule for the calls: active = hit-call score of the fitted dose curve at least 0.9, where 1 is the maximum; inactive = score below 0.9.

By AC50 is commonly meant the concentration at which the activity in the assay is half-maximal.

Sequence of Bile acid receptor (Homo sapiens) (Q96RI1 whole entry, looked up): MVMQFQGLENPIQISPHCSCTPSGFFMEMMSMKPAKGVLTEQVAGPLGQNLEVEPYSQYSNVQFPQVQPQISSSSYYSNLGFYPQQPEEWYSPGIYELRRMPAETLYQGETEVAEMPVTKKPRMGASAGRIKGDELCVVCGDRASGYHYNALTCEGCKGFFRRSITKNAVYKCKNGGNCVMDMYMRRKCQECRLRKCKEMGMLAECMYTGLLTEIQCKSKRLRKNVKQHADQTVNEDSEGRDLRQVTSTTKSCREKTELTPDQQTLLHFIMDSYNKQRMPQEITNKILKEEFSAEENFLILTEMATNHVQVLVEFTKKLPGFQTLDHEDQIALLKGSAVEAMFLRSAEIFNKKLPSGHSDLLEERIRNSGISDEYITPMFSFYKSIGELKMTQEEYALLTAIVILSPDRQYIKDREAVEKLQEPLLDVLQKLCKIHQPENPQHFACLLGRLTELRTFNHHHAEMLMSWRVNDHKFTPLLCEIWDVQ
Sequence of Hepatocyte nuclear factor 3-beta (Homo sapiens) (Q9Y261 whole entry, looked up): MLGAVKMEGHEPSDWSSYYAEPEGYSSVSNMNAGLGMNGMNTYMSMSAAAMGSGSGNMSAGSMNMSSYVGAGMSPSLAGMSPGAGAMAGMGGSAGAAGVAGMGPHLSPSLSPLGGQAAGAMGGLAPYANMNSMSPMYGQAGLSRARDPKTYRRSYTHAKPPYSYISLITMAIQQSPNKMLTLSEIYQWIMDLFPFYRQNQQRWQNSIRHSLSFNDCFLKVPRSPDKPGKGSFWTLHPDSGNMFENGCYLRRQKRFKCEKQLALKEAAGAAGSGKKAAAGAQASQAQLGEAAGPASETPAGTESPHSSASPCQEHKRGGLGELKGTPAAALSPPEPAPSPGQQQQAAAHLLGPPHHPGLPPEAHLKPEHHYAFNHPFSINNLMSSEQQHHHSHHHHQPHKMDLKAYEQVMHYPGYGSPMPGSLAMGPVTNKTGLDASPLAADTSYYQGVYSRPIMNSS

In the case of `CN(C)C(=O)Nc1cccc(C(F)(F)F)c1`, the compound was called inactive in assay [1], in assay [2], in assay [3], in [4], in assay [5] and in [6].
With `CCc1cccc(CC)c1N(COC)C(=O)CCl`, the compound was classed as inactive in assay [1], in [2], in assay [3], in assay [4], in assay [5] and in assay [7]. Also, the outcome in assay [6] and in assay [8] was inactive.
As for `CC(C1CC1)C(O)(Cn1cncn1)c1ccc(Cl)cc1` (stereo unspecified), the result in assay [1], in assay [2], in [3], in [4], in assay [5] and in [7] was inactive. Besides, the call in assay [6] was inactive.
For `S=C1NCCN1`, the compound was classed as inactive in assay [1], in [2], in assay [3], in assay [4], in assay [5] and in [6].
With `COc1ccc(C(=CC(=O)N2CCOCC2)c2ccc(Cl)cc2)cc1OC`, the outcome in assay [1], in [3], in assay [5], in assay [6], in [9] and in [8] was inactive. Further, the AC50 in assay [2] was 28.4 µM (active); in assay [4], 23.2 µM (active).
In the case of `CC(=NC#N)N(C)Cc1ccc(Cl)nc1`, the call in [1], in [2], in assay [3], in assay [4], in assay [5] and in assay [6] was inactive.
With `FC(F)C(F)(F)OCC(Cn1cncn1)c1ccc(Cl)cc1Cl` (stereo unspecified), the result in [1], in assay [3], in assay [4], in assay [6] and in assay [8] was inactive. In addition, the AC50 in assay [2] and in assay [5] was 50 µM (active) in each case.
`CNC(=O)Oc1cccc2c1OC(C)(C)O2`: the compound was classed as inactive in assay [1], in assay [2], in [3], in [5], in assay [6] and in assay [8]. The AC50 in assay [4] was 75.9 µM (active).
Turning to `CCC(=O)Nc1ccc(Cl)c(Cl)c1`, the call in assay [1], in assay [2], in [3], in assay [4], in [5] and in assay [6] was inactive.
Take `COc1cc(OC)nc(Sc2cccc(Cl)c2C(=O)O)n1`: the result in [1], in assay [2], in [3], in assay [4], in assay [5] and in [6] was inactive.
`CCC(=NOC/C=C/Cl)C1=C(O)CC(C2CCOCC2)CC1=O` (stereo unspecified): the compound was classed as inactive in [1], in assay [2], in [3], in assay [4], in [5] and in [7]. The call in assay [6] was inactive.
For `CCCCOC(=O)[C@@H](C)Oc1ccc(Oc2ccc(C#N)cc2F)cc1`, the result in [1], in assay [2], in [3], in assay [4], in assay [5] and in [6] was inactive.
On to `C#CCC1=C(C)C(OC(=O)C2C(C=C(C)C)C2(C)C)CC1=O` (stereo unspecified), for which the outcome in assay [1], in assay [3], in [4], in assay [5] and in assay [8] was inactive. Also, the AC50 in [2] was 50 µM (active); in assay [6], 77.1 µM (active).
Consider `N#CSCSC#N`, for which the call in assay [1], in assay [2], in [3], in assay [4], in [5] and in assay [7] was inactive. Further, the call in assay [6] and in assay [8] was inactive.
For `Nc1c(Cl)cc([N+](=O)[O-])cc1Cl`, the result in [1], in [2], in assay [3], in assay [4], in assay [6] and in [8] was inactive. In addition, the AC50 in [5] is 76.1 µM (active).
On to `COP(=O)(OC)OC(Br)C(Cl)(Cl)Br` (stereo unspecified), for which the call in assay [1], in assay [2], in [3], in assay [4], in [5] and in assay [6] was inactive. Moreover, the compound was classed as inactive in [9] and in assay [8].
Regarding `CCOP(=O)(SC(C)CC)N1CCSC1=O` (stereo unspecified), the compound was classed as inactive in assay [1], in assay [2], in [3], in [4], in assay [5] and in [7]. Moreover, the result in assay [6] and in assay [9] was inactive.
Take `CCOP(=S)(OCC)Oc1ccc2c(C)c(Cl)c(=O)oc2c1`: the call in assay [1], in [2], in assay [3], in assay [4], in assay [5] and in [6] was inactive. Also, the result in assay [9] was inactive.
For the compound `CSC1=N[C@@](C)(c2ccccc2)C(=O)N1Nc1ccccc1`, the compound was called inactive in assay [1], in assay [3], in assay [4], in assay [5], in [6] and in assay [9]. In [8], the compound was called inactive. Moreover, the concentration at half-maximal activity (AC50) in assay [2] is 19.9 µM (active).
With `CCC(CC)Nc1c([N+](=O)[O-])cc(C)c(C)c1[N+](=O)[O-]`, the result in [1], in assay [2], in assay [3], in [4], in assay [5] and in assay [6] was inactive. In addition, in assay [9], the compound was called inactive. Further, the AC50 in assay [8] is 50 µM (active).

(Values after PubChem BioAssay (EPA / NIEHS).)
